From PubChem BioAssay
BoNT-F LC inh – BoNT/F light chain protease inhibitors, primary screen, biochemical, flow cytometry, MLPCN library; Botulinum neurotoxin type F light chain protease (Clostridium botulinum); Multiplex microsphere protease cleavage assay; 360,000 tested, 0.22% active; inhibition, % at 10 µM; in the data active = inhibition above about 35%, passing the limit was not always enough; inconclusive = no clear call, values can overlap the other calls
BoNT-A LC inh2 – BoNT/A light chain protease inhibitors, primary screen, biochemical, flow cytometry, MLPCN library; Botulinum neurotoxin type A light chain protease (Clostridium botulinum A str. ATCC 3502); 360,000 tested, 0.17% active; multiplex microsphere protease substrate cleavage; inhibition, % at 10 µM
Anthrax LF inh2 – Bacillus anthracis LF protease inhibitors, primary screen, biochemical, multiplex microsphere, MLPCN library; multiplex microsphere protease cleavage assay; inhibition, % at 10 µM; 360,000 tested, 0.12% active; AID 588501, 2011
Target sequence (P15917 whole entry, looked up): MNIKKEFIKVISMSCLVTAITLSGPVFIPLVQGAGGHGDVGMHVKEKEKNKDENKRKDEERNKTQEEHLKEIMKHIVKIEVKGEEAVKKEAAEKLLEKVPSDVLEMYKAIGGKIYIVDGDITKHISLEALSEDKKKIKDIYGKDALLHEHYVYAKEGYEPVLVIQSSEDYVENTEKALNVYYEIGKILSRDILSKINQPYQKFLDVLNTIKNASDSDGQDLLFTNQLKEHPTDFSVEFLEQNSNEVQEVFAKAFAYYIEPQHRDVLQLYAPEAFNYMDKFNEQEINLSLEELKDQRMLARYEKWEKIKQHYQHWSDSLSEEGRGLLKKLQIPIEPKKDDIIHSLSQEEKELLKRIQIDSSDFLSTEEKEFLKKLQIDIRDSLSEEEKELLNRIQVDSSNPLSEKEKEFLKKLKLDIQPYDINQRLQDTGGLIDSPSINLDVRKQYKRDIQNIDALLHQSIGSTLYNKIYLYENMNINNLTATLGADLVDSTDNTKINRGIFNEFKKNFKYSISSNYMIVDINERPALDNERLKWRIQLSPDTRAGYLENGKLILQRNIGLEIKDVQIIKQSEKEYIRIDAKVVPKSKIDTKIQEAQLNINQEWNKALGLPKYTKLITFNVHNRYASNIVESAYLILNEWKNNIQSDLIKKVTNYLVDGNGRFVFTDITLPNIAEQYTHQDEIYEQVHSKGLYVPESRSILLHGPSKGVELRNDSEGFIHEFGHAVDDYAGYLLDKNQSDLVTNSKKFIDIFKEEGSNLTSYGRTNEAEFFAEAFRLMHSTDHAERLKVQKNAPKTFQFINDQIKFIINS
Autofluor counter – counter-screen for toxin protease inhibitors: compound fluorescence | fluorescence intensity (no concentration beside the values) | AID 624483 | 360,000 tested, 3.1% active | compound autofluorescence counterscreen, microsphere flow cytometry; active compounds read high; in the data active = fluorescence intensity above about 16000; inconclusive = no clear call, values can overlap the other calls
Each line names hits and unclear results; the compound was inactive in the other large screens. The list is not random: actives were taken first. Their share in the collection is about 3.5%. Rule as the data show it, unless noted: active = inhibition above about 30%; inconclusive = no clear call, values can overlap the other calls; inactive = below that.

Cc1cc(C)nc(CCNC(=O)c2cc(COc3c(C)cccc3C)on2)n1	none
O=C(Nc1cccnc1)c1cc(-c2cccnc2)nc2ccc(Br)cc12	Autofluor counter 21271
COc1ccc(CC(=O)NCc2n[nH]c(=S)n2-c2cccc(Cl)c2)cc1	none
C(=N\Nc1nc(N2CCOCC2)nc(N2CCOCC2)n1)/c1ccncc1	none
O=C(Cn1c(=O)n(Cc2ccco2)c(=O)c2c3c(sc21)CCCC3)Nc1ccccc1	none
O=C(Nc1ccc2c(c1)OCCO2)c1cnc2n(c1=O)CCS2	none
COc1ccc(S(=O)(=O)O/N=C2\CCSc3ccc(C)cc32)cc1	Autofluor counter 21946
CCN(CC)c1ccc(/C=C/C(=O)C2C(=O)C=C(C)OC2=O)cc1 (stereo not drawn)	BoNT-F LC inh 154, BoNT-A LC inh2 70, Anthrax LF inh2 73, Autofluor counter 66487
Cc1cc(C)nc(NS(=O)(=O)c2ccc(Br)s2)c1	none
NC(=O)c1ccsc1NC(=O)COC(=O)CNC(=O)c1ccc(Cl)cc1	none
COc1ccc(-c2nc3cc(C)c(Br)c(C)n3c2Cc2ccc(C)cc2)cc1OC	none
CCOC(=O)c1c(C)[nH]c(C(=O)COC(=O)c2ccccn2)c1C	Autofluor counter 19471
Cc1onc(-c2ccccc2Cl)c1C(=O)O/N=C(\N)c1ccccc1	Autofluor counter 16593
C1=Nc2c(Nc3ccccc3)ncnc2Oc2ccccc21	none
Cc1ccc(CCNC(=O)c2ccc(CS(=O)(=O)Cc3ccccc3F)o2)cc1	Autofluor counter 23305
Nn1c(-c2ccc(F)cc2)nc2ccccc2c1=O	none
COc1ccccc1N1CCN(C(=O)N2CCOCC2)CC1	Autofluor counter 23262
CC1=CC(c2ccc(Cl)cc2)n2nc(NS(=O)(=O)c3ccc(C)cc3)nc2N1 (stereo not drawn)	Autofluor counter 23033
COc1ccc(Cc2c(-c3ccc(OC)c(OC)c3)nc3ccc(C)cn23)c(C)c1	none
Cc1nnsc1C(=O)NNC(=O)c1cccc2ccccc12	BoNT-F LC inh inconclusive
CCO[C@@H]1OC(C(=O)O)=C[C@H](c2ccc(Br)cc2)[C@H]1CCCO	none
CCOC(=O)CSc1nc(N)c(C#N)c(CC(C)C)c1C#N	BoNT-A LC inh2 inconclusive, Autofluor counter 21729
COc1cccc(/C(O)=C2\C(=O)C(=O)N(c3ccccn3)C2c2cccc(OC)c2OC)c1 (stereo not drawn)	Autofluor counter 21089
COc1cc(C(=O)OCCCOC(=O)c2cc(OC)c(OC)c(OC)c2)cc(OC)c1OC	none
COc1ccccc1CNC(=O)CN(C)S(=O)(=O)c1ccc(Br)s1	none
N#Cc1c2n(c3c(=O)n(Cc4ccc(Cl)cc4)cnc13)CCCCC2	none
Cc1cc(C)cc(CC2CC(=O)N(c3ccc4c(c3)OCCO4)C2=O)c1 (stereo not drawn)	none
COc1ccc(-c2csc(NCCc3nc4cc(Cl)c(Cl)cc4n3CCCO)n2)cc1	none
O=C(OCC(=O)N1CCOCC1)c1ccc(Cl)nc1	Autofluor counter 22562
COc1ccc2c(c1)Cc1sc(NC(=O)c3cccs3)nc1-2	Autofluor counter 18806
OC(COC1CCCCC1)CN1CCCCC1 (stereo not drawn)	none
O=C(CSc1nnc(-c2ccccc2)n1-c1ccccc1)N1c2ccccc2Sc2ccccc21	Autofluor counter 21718
CCCNC(=O)c1cc(SC)ccc1Cl	Autofluor counter 20823
CCn1c(C)nc2cc(C(=O)NNC(=O)c3ccc(C)cc3)ccc21	none
CCN(CC)S(=O)(=O)c1ccc(F)c(C(=O)NCCC(C)C)c1	BoNT-A LC inh2 inconclusive, Autofluor counter 17171
CCCNC(=O)CS(=O)Cc1nc(-c2ccccc2C)oc1C (stereo not drawn)	none
CCOC(=O)Cn1c(=O)oc2cc(S(=O)(=O)NCCc3ccc(OCC)c(OCC)c3)ccc21	BoNT-A LC inh2 inconclusive, Autofluor counter 22861
COc1cc(CC(=O)N(CC(C)C)C2CCS(=O)(=O)C2)cc(OC)c1OC (stereo not drawn)	none
CCCOc1ccc(N2C(=O)CC(N(C(=O)c3ccco3)c3ccc(OCCC)cc3)C2=O)cc1 (stereo not drawn)	BoNT-A LC inh2 inconclusive, Autofluor counter 16880
CCNC(=O)n1nccc1C(C)Oc1ccccc1 (stereo not drawn)	Autofluor counter 21929
CN(C)/C=C/C(=O)c1cnc(-c2ccccn2)s1	none
CC(C)(C)n1nnnc1C(c1cc2cc3c(cc2[nH]c1=O)OCO3)N1CCN(c2ccccc2)CC1 (stereo not drawn)	none
CCCCOC(=O)C1=C(C)Nc2ncnn2C1c1ccc(OC)c(OC)c1 (stereo not drawn)	BoNT-A LC inh2 inconclusive, Autofluor counter 21510
CC(C)C(CCNC(=O)CN1C(=O)c2ccccc2C1=O)c1ccco1 (stereo not drawn)	none
CN(C)C(=S)SCC(=O)Nc1ccc(Cl)cc1Cl	none
Nc1nc(Br)c2c(F)cccc2c1-c1ccc(F)cc1	Autofluor counter 22286
CC(C)NC(=O)CN1C(=O)C(=O)c2ccccc21	BoNT-A LC inh2 inconclusive, Autofluor counter 22994
CCCNC(=O)c1ccccc1C(=O)NCCC	none
S=C1SCN(Cc2ccccn2)CN1Cc1ccco1	Autofluor counter 16488
Cc1cc(C)c(NC(=O)C(C)Sc2nc3ccc(N4C(=O)c5ccccc5C4=O)cc3s2)c(C)c1 (stereo not drawn)	BoNT-A LC inh2 inconclusive, Autofluor counter 16290
CN(Cc1ccccc1)C(=O)CN1C(=O)c2ccccc2C1=O	none
Cc1ccc(C)c2[nH]c(=O)c(CN(CC3CCCO3)C(=O)NC3CCCCC3)cc12 (stereo not drawn)	BoNT-A LC inh2 inconclusive, Autofluor counter 19956
CN(c1ccc(OCC(=O)N2CCC(C(N)=O)CC2)cc1)S(=O)(=O)c1cccs1	BoNT-A LC inh2 inconclusive, Autofluor counter 21812
CNC(=O)C12CCC(C)(c3nc4cc(C)c(C)cc4nc31)C2(C)C (stereo not drawn)	Autofluor counter 23268
Cc1cc(C)cc(NC(=O)CSc2nc(N)c(NC(=O)c3ccc(Br)o3)c(=O)[nH]2)c1	none
CCCSC1=C(C#N)C(c2ccc(Cl)cc2Cl)CC(=O)N1 (stereo not drawn)	Autofluor counter 24553
Cc1noc(NS(=O)(=O)c2ccc(NC(=O)c3cnc4n(c3=O)CCS4)cc2)c1C	Autofluor counter 21016
COc1ccc(N(C(=O)c2ccco2)S(=O)(=O)c2cc(Cl)c(Cl)cc2Cl)cc1	Autofluor counter 23813
Cc1cc(C)c(S(=O)(=O)N2C[C@H]3CON(C)[C@H]3C[C@H]2c2ccc(N3CCCCC3)cc2)c(C)c1	Autofluor counter 34680
CC(=O)NCCc1nc2cc(NC(=O)c3cccc([N+](=O)[O-])c3)ccc2n1C	none
COc1ccc(N(CC(O)CN2C(=O)NC(C)(C)C2=O)S(=O)(=O)c2ccc(C)cc2)cc1 (stereo not drawn)	Autofluor counter 23111
CC(C)C(OC(=O)C1CCCO1)C(=O)NC1CCCC1 (stereo not drawn)	Autofluor counter 18597
CCS(=O)(=O)N1CCCC(c2nc(-c3cccc(OC)c3)no2)C1 (stereo not drawn)	Autofluor counter 23563
Cc1nc(NC(=O)c2ccc(Br)s2)sc1C(=O)N(C)C	BoNT-A LC inh2 inconclusive, Autofluor counter 16535
Cc1cc2c(C)cc(=O)oc2c2c1NCCC2	Autofluor counter 25354
CCOC(=O)c1c(-c2ccccc2)nc2ccc(C)cn12	BoNT-A LC inh2 inconclusive, Autofluor counter 19967
COc1ccc(O)c(C(=O)c2cnc3c(c2)c(C)nn3CCO)c1	none
